This is a sample that favours compounds with a hit; in the whole collection about 19% have one here.
ELG1 DNA repair: inhibitors of ELG1-dependent DNA repair in HEK293T cells; HEK293T ELG1-luciferase reporter, luminescence, 16 h; DNA damage induced by 5-fluorouridine; Potency, µM (series often up to 46.1 µM), hits mostly inhibitors; 330,000 tested, 2.3% active; AID 504467; further: nearly all actives have a fitted effect of over 55% in size
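Luminescence from the luciferase reporter, measured 30 min after ONE-Glo reagent at room temperature, was the read-out. Beforehand, 2,000 cells per well were exposed for 16 hr at 37 °C to 5-fluorouridine together with compound or vehicle.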
IL1B secr inh: inhibitors of inflammasome signaling (IL-1 beta secretion); THP-1 LPS/ATP IL-1B secretion, AlphaLISA, 16 h; stronger effect = lower value; activity change, % at 57.5 µM; 360,000 tested, 4.7% active; in the data active means activity change below about -50%; inconclusive means mostly about -30% to -49%
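THP-1 cells pretreated 1 hr with compounds (up to 57.5 uM final), then stimulated with LPS (250 ng/mL final) plus ATP (1.25 mM final); secreted IL-1B measured by AlphaLISA after 16 hr, decreased signal indicating inhibition.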
DT40 TDP1 CPT: growth inhibition of DT40 Tdp1-/-;hTDP1 cells with camptothecin (screen for TDP1 inhibitors); chicken DT40 Tdp1-/-;hTDP1 cells + 20 nM CPT, ATP luminescence, 48 h; Potency, µM (top dose mostly 46.2 µM), actives largely listed as inhibitors; 420,000 tested, 12% active; further: nearly all actives have a fitted effect of over 55% in size
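Cell growth measured by CellTiter-Glo luminescence after a minimum 48 h, 37 C compound exposure with 20 nM CPT in Tdp1-knockout DT40 cells stably expressing hTDP1, seeded 400/well; qHTS titration format.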
HT1080 IDH1KD tx: kills HT-1080 cells with IDH1 knockdown; HT-1080 IDH1 knockdown viability, ATP luminescence, 48 h; Potency, µM (top dose mostly 46.1 µM), hits mostly cytotoxic; 360,000 tested, 2% active; AID 686971
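Using the IDH1-knockdown HT-1080 line run in the same batch and compound series as the NT line, viability after 48 h at 37 °C was determined by CellTiter-Glo luminescence and expressed as % activity.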
HT1080NT lethal: kills 2HG-producing HT-1080-NT fibrosarcoma cells; HT-1080-NT fibrosarcoma viability, CellTiter-Glo ATP luminescence, 48 h; Potency, µM (series often up to 46.1 µM), actives largely listed as cytotoxic; 360,000 tested, 1.6% active;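 further: NT is the 2HG producing partner of a matched IDH1 knockdown line; nearly all actives have a fitted effect of over 55% in size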
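Luminescent CellTiter-Glo readout after 48 hours of compound exposure at 37 degrees C defined viability of HT-1080-NT cells. Activity was normalized to DMSO wells and cell-free media wells; concentration-response curves were fitted and assigned curve classes.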
TDP1 cell noCPT: qHTS for Inhibitors of human tyrosyl-DNA phosphodiesterase 1 (TDP1): qHTS in cells in absence of CPT; DT40 Tdp1-/- hTDP1 cells, no CPT, ATP luminescence, 48 h; Potency, µM (highest dose often 46.2 µM), usual class: inhibitors; 420,000 tested, 15% active; further: nearly all actives have a fitted effect of over 55% in size
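Readout: luminescence from CellTiter-Glo after 30 min in the dark at RT. Cells: DT40 Tdp1-/- with stable hTDP1, 400/well. Exposure: compounds alone, ≥48 hr, 37 °C.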
A number is an active result; 0 = inactive; ? = inconclusive; - = no result shown; ! = not confirmed by another sample. Unless noted, the call rests on the fitted dose curve; in most records, active means well fitted curve in the direction sought with a large enough effect; inconclusive means small, poorly fitted or top-dose-only effect, or another doubt; inactive means no such curve, though single readings can be large; an effect the other way counts as inactive or inconclusive.

SMILES | ELG1 DNA repair | IL1B secr inh | DT40 TDP1 CPT | HT1080 IDH1KD tx | HT1080NT lethal | TDP1 cell noCPT
Cc1cccc(NS(=O)(=O)c2ccc3c(c2)CCCN3C(=O)C2CCC2)c1C | - | - | 21µM | - | - | ?
CN(Cc1c(F)cccc1Cl)C(=O)c1ccc(NC(=O)CC2SC(N3CCCC3)=NC2=O)cc1 (centres undefined) | 0 | 0 | ? | 0 | 0 | 18µM
O=C1NC[C@H](c2ccccc2)OC(=O)[C@@H](Cc2ccc(F)cc2)CC/C=C/C[C@@H]1CC(=O)N(CCO)Cc1ccccc1 | 23µM | 0 | ? | - | 0 | 23µM
Cc1cccc(CCNS(=O)(=O)c2ccc3c(c2)CCN3C(=O)CCC(=O)O)c1 | 0 | 0 | 0 | 0 | 0 | 0
CCc1ccc(-c2cc(C(=O)NN3CCOCC3)c3ccccc3n2)cc1 | ? | 0 | 8.2µM | 0 | 0 | 1.3µM
Cc1cc(=O)oc2cc(O)c(O)cc12 | - | - | 0 | - | - | 0
COC(=O)c1cnc(Nc2nc(C(N)COCc3ccccc3)cs2)nc1C(F)(F)F (centres undefined) | - | 0 | ? | 0 | 0 | 14.6µM
CCOC(=O)C1=C(O)/C(=C/c2cc(OC)c(OC)c(OC)c2)SC1=Nc1ccc(OC)cc1 | ? | 0 | ? | 0 | 0 | 21µM
COc1ccc(C(N)c2nccc3cc(OC)c(OC)cc23)cc1OC (centres undefined) | ? | -83.4 | ? | 0 | 0 | ?
N#Cc1ccc(C(=O)NCCCSc2ccccc2)cc1 | 0 | 0 | ? | 0 | 0 | 20.6µM
COc1cccc(CNC(=O)C(C)n2ccc3cc(S(=O)(=O)N4CCCC4)ccc32)c1 (centres undefined) | 0 | 0 | ? | 0 | 0 | 0
CCOC(=O)C(Cc1ccc(O)cc1)NC(=O)CNC(=O)C1CCCN1C(=O)OC(C)(C)C (centres undefined) | 0 | 0 | 0 | 0 | 0 | ?
CCOC(=O)c1c(C)[nH]c(CCC(=O)NCc2ccccc2Cl)c1C | - | - | ? | - | - | 20.6µM
CCn1c(C)c(C)c2cc(C(=O)NCCc3ccco3)ccc21 | 0 | ? | 0 | 0 | 0 | 0
CSc1ccccc1NC(=O)CSCc1nc2sc(C)c(C)c2c(=O)[nH]1 | 0 | 0 | 0 | 0 | 0 | ?
COc1ccc(Cn2c(CCC(=O)Nc3cccc(OC)c3)nc3cccnc32)cc1 | - | - | 0 | - | - | 0
COc1ccc(N2CCN(C(c3cccs3)c3nnnn3C3CCCC3)CC2)cc1 (centres undefined) | 0 | 0 | 21µM | 0 | 0 | 16µM
COc1ccc(C)cc1Cn1c(S(C)(=O)=O)nc2ccccc21 | 0 | 0 | 16µM | 0 | ? | 21µM
O=C(Nc1cc(C(F)(F)F)ccc1Cl)C(Sc1cccc[n+]1[O-])c1ccccc1 (centres undefined) | 0 | -95.6 | 4.61µM | 0 | 0 | 4.61µM
N#CC1C=Cc2c(ccc3ccccc23)N1C(=O)c1ccccc1 (centres undefined) | - | -66 | 0.58µM | ? | 1.8µM | 0.92µM
Cc1nc2c(o1)C(=O)c1ccccc1C2=Nc1ccccc1 | - | -100.3 | 2.31µM | 2.91µM | 5.8µM | 2.06µM
COc1ccc(N2CCN(S(=O)(=O)c3cc4c(cc3C)N(C(C)=O)CCO4)CC2)cc1 | ? | 0 | 0 | 0 | 0 | 0
CCOC(=O)c1sc2ncn(CC(=O)Nc3ccc(C)cc3Br)c(=O)c2c1C | - | - | 0 | - | - | 0
CCC1(c2ccccc2)NC(=O)N(CC(=O)NCCN2C(=O)S/C(=C\c3cccnc3)C2=O)C1=O (centres undefined) | 0 | 0 | 0 | 0 | 0 | 0
COCCCNC(=S)Nc1cc2oc3ccccc3c2cc1OC | 0 | 0 | 8.2µM | 12µM | 2.3µM | 6.5µM
O=C(OCc1c(-c2ccccc2)ncc2ccccc12)c1cccc(Br)c1 | 9.2µM | 0 | 0 | 0 | 0 | ?
COc1ccc(CNS(=O)(=O)c2cc3c(cc2C)n(C)c(=O)c(=O)n3C)cc1 | - | - | 0 | - | - | 0
Cc1ccc(NC(=O)Cn2cc(S(=O)(=O)N3CCCC3)c(S(=O)(=O)N3CCCC3)c2)c(C)c1 | - | - | 0 | - | - | 0
C=C(NNC(C)=O)c1ccc(O)cc1 | - | - | 0 | - | - | 0

Bioassay records as filed in PubChem.
